Experimental data taken from PubChem BioAssay AID1159580 (chemical genetic matrix, 2015).
Several values for one entry are separate records, joined by “and”; a condition that tells them apart may be missing. Identical values can stand only once. Hit rate of the full screen: of about 5,500 compounds, about 2,000 (36%) were called active. Not shown: some 18% with an inconclusive outcome. Cut-off read from the data, not from the text of the source: active = normalized growth mostly below about 0.91 (no sharp cut-off); inconclusive = no clear call, values can overlap the other calls; inactive = mostly above about 0.92. The list shows a part of the results.

Test: chemical genetic growth profiling, strain panel (AID 1159580);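 note: tested at 20 µM; growth read once vehicle control cultures reached saturation at 30 °C; 1 = growth at the plate median or of vehicle wells; lower values mean less growth of the strain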
Conditions: growth OD

Measured: normalized growth

CCn1cc(C(=O)O)c(=O)c2cc(F)c(N3CCNC(C)C3)c(F)c21 (stereo not given)
inactive: S. cerevisiae deletion strains, locus YJR075W, strain HOC1, active compounds read low 0.991 and 0.993 | S. cerevisiae deletion strains, locus YKL009W, strain mrt4, active compounds read low 0.979 | S. cerevisiae deletion strains, locus YKL068W, active compounds read low 0.981 | S. cerevisiae deletion strains, locus YKL085W, strain MDH1 (second series), active compounds read low 0.985 | S. cerevisiae deletion strains, locus YKL085W, strain MDH1, active compounds read low 0.985 | S. cerevisiae deletion strains, locus YKL160W, strain elf1, active compounds read low 0.943 | S. cerevisiae deletion strains, locus YKL190W, strain CNB1, active compounds read low 0.995 | S. cerevisiae deletion strains, locus YKR001C, strain vps1, active compounds read low 0.993 | S. cerevisiae deletion strains, locus YKR026C, strain gcn3, active compounds read low 0.996 | S. cerevisiae deletion strains, locus YKR091W, strain srl3, active compounds read low 0.982 | S. cerevisiae deletion strains, locus YLL001W, strain dnm1, active compounds read low 0.985 | S. cerevisiae deletion strains, locus YLL026W, active compounds read low 0.99 | S. cerevisiae deletion strains, locus YLL041C, strain sdh2, active compounds read low 0.975 | S. cerevisiae deletion strains, locus YLR027C, strain aat2, active compounds read low 0.992 | S. cerevisiae deletion strains, locus YLR039C, strain RIC1, active compounds read low 0.973 | S. cerevisiae deletion strains, locus YLR058C, strain SHM2, active compounds read low 0.995 | S. cerevisiae deletion strains, locus YLR102C, strain apc9, active compounds read low 0.986 | S. cerevisiae deletion strains, locus YLR113W, strain HOG1, active compounds read low 1.06 | S. cerevisiae deletion strains, locus YLR221C, strain rsa3, active compounds read low 1 | S. cerevisiae deletion strains, locus YLR258W, strain gsy2, active compounds read low 0.98 | S. cerevisiae deletion strains, locus YLR262C, strain YPT6 (second series), active compounds read low 0.996 | S. cerevisiae deletion strains, locus YLR262C, strain YPT6, active compounds read low 0.979 | S. cerevisiae deletion strains, locus YLR268W, strain sec22, active compounds read low 0.988 | S. cerevisiae deletion strains, locus YLR320W, strain mms22, active compounds read low 0.961 | S. cerevisiae deletion strains, locus YLR330W, strain CHS5, active compounds read low 0.982 | S. cerevisiae deletion strains, locus YLR342W, strain FKS1 (second series), active compounds read low 0.951 | S. cerevisiae deletion strains, locus YLR342W, strain FKS1, active compounds read low 0.957 | S. cerevisiae deletion strains, locus YLR357W, strain rsc2, active compounds read low 0.919 | S. cerevisiae deletion strains, locus YLR370C, strain arc18, active compounds read low 0.965 | S. cerevisiae deletion strains, locus YLR371W, strain rom2, active compounds read low 0.992 | S. cerevisiae deletion strains, locus YLR384C, strain iki3, active compounds read low 0.964 | S. cerevisiae deletion strains, locus YLR418C, strain cdc73, active compounds read low 0.892 | S. cerevisiae deletion strains, locus YML016C, strain PPZ1, active compounds read low 0.991 | S. cerevisiae deletion strains, locus YML032C, strain rad52, active compounds read low 0.994 | S. cerevisiae deletion strains, locus YML120C, strain ndi1, active compounds read low 0.993 | S. cerevisiae deletion strains, locus YML124C, strain tub3, active compounds read low 0.996 | S. cerevisiae deletion strains, locus YMR058W, strain fet3, active compounds read low 0.994 | S. cerevisiae deletion strains, locus YMR078C, strain ctf18, active compounds read low 0.982 | S. cerevisiae deletion strains, locus YMR125W, strain sto1, active compounds read low 0.961 | S. cerevisiae deletion strains, locus YMR129W, active compounds read low 0.971 | S. cerevisiae deletion strains, locus YMR205C, strain PFK2, active compounds read low 0.985 | S. cerevisiae deletion strains, locus YMR223W, strain ubp8, active compounds read low 0.976 | S. cerevisiae deletion strains, locus YMR231W, strain pep5, active compounds read low 0.984 | S. cerevisiae deletion strains, locus YMR263W, strain SAP30, active compounds read low 1 | S. cerevisiae deletion strains, locus YMR307W, strain GAS1, active compounds read low 1.01 | S. cerevisiae deletion strains, locus YNL067W, strain RPL9B, active compounds read low 1.03 | S. cerevisiae deletion strains, locus YNL071W, strain lat1, active compounds read low 0.977 | S. cerevisiae deletion strains, locus YNL128W, strain TEP1, active compounds read low 0.964 | S. cerevisiae deletion strains, locus YNL153C, strain GIM3, active compounds read low 1.06 | S. cerevisiae deletion strains, locus YNL175C, strain NOP13, active compounds read low 0.998 | S. cerevisiae deletion strains, locus YNL183C, strain NPR1, active compounds read low 0.962 | S. cerevisiae deletion strains, locus YNL197C, strain WHI3, active compounds read low 1 | S. cerevisiae deletion strains, locus YNL209W, strain ssb2, active compounds read low 0.965 | S. cerevisiae deletion strains, locus YNL224C, strain SQS1, active compounds read low 0.994 | S. cerevisiae deletion strains, locus YNL233W, strain BNI4, active compounds read low 1.03 | S. cerevisiae deletion strains, locus YNL248C, strain rpa49, active compounds read low 0.926 | S. cerevisiae deletion strains, locus YNL250W, strain rad50, active compounds read low 0.943 | S. cerevisiae deletion strains, locus YNL271C, strain bni1, active compounds read low 0.992 | S. cerevisiae deletion strains, locus YNL298W, strain CLA4, active compounds read low 0.988 | S. cerevisiae deletion strains, locus YNL307C, strain MCK1, active compounds read low 0.984 | S. cerevisiae deletion strains, locus YNL322C, strain KRE1 (second series), active compounds read low 0.964 | S. cerevisiae deletion strains, locus YNL322C, strain KRE1, active compounds read low 1.02 | S. cerevisiae deletion strains, locus YNR049C, strain mso1, active compounds read low 0.975 | S. cerevisiae deletion strains, locus YNR052C, strain pop2, active compounds read low 0.989 | S. cerevisiae deletion strains, locus YOL006C, strain TOP1, active compounds read low 1.08 | S. cerevisiae deletion strains, locus YOL012C, strain htz1 1.44 | S. cerevisiae deletion strains, locus YOL147C, strain pex11, active compounds read low 0.985 | S. cerevisiae deletion strains, locus YOR001W, strain rrp6, active compounds read low 1 | S. cerevisiae deletion strains, locus YOR061W, strain CKA2, active compounds read low 0.993 | S. cerevisiae deletion strains, locus YOR069W, strain VPS5, active compounds read low 0.988 | S. cerevisiae deletion strains, locus YOR070C, strain gyp1, active compounds read low 0.985 | S. cerevisiae deletion strains, locus YOR080W, strain dia2, active compounds read low 0.972 | S. cerevisiae deletion strains, locus YOR083W, strain WHI5 (second series), active compounds read low 0.992 | S. cerevisiae deletion strains, locus YOR083W, strain WHI5, active compounds read low 0.897 | S. cerevisiae deletion strains, locus YOR106W, strain vam3, active compounds read low 0.931 | S. cerevisiae deletion strains, locus YOR136W, strain idh2, active compounds read low 0.998 | S. cerevisiae deletion strains, locus YOR144C, strain elg1, active compounds read low 0.992 | S. cerevisiae deletion strains, locus YOR184W, strain ser1, active compounds read low 0.988 | S. cerevisiae deletion strains, locus YOR231W, strain MKK1, active compounds read low 1.04 | S. cerevisiae deletion strains, locus YOR265W, strain rbl2, active compounds read low 0.972 | S. cerevisiae deletion strains, locus YOR270C, strain vph1, active compounds read low 0.982 | S. cerevisiae deletion strains, locus YOR290C, strain snf2, active compounds read low 0.968 | S. cerevisiae deletion strains, locus YOR316C, strain cot1, active compounds read low 1 | S. cerevisiae deletion strains, locus YPL051W, strain arl3, active compounds read low 0.971 | S. cerevisiae deletion strains, locus YPL055C, strain LGE1, active compounds read low 0.985 | S. cerevisiae deletion strains, locus YPL078C, strain atp4, active compounds read low 0.957 | S. cerevisiae deletion strains, locus YPL106C, strain sse1, active compounds read low 0.939 | S. cerevisiae deletion strains, locus YPL240C, strain hsp82, active compounds read low 0.983 | S. cerevisiae deletion strains, locus YPL256C, strain CLN2, active compounds read low 1.04 | S. cerevisiae deletion strains, locus YPR119W, strain clb2, active compounds read low 0.993 | S. cerevisiae deletion strains, locus YPR141C, strain kar3, active compounds read low 0.985 | S. cerevisiae deletion strains, locus YPR163C, strain tif3, active compounds read low 0.986 | S. cerevisiae deletion strains, locus YPR167C, strain met16, active compounds read low 0.999 | S. cerevisiae deletion strains, strain wtn01, active compounds read low 0.998 | S. cerevisiae strains, strain wild type, active compounds read low 0.997
